For orientation: AC50 means the concentration giving half of the maximal activity seen.

Records with an inconclusive call do not appear. The source made the active and inactive calls. The calls were made as follows: active = hit-call score of the fitted dose curve at least 0.9, where 1 is the maximum; inconclusive = response in the unintended direction; inactive = score below 0.9.

We go through one molecule from PubChem BioAssay AID2284182 (EPA ToxCast).

human Serotonin Receptor 5-HT7 Agonism, HTR7 (gene 3363), sequence (P34969 whole entry, looked up): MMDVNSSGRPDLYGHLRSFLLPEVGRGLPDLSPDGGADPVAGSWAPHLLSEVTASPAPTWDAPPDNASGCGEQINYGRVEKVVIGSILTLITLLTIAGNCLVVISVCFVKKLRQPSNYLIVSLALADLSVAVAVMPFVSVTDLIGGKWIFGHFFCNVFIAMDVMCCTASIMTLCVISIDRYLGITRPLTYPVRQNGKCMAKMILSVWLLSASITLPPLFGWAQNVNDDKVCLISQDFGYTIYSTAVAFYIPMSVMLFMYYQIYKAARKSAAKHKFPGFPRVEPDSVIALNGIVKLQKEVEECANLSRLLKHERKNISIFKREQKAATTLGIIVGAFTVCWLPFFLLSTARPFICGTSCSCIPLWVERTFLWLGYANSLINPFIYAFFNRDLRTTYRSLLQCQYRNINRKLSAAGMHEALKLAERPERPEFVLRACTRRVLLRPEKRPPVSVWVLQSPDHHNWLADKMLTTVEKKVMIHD

This assay concerns the target human Serotonin Receptor 5-HT7 Agonism, HTR7 (gene 3363) (UniProt P34969). The assay is described as follows: ERF_FR_GPCR_hHTR7: Eurofins (ERF) G Protein-Coupled Receptor (GPCR) Radioligand Binding LeadHunter Assay for human Serotonin Receptor 5-HT7 Agonism. On the procedure: ERF_FR_GPCR_hHTR7 is a biochemical, single-readout assay that uses extracted gene-proteins in a cell-free assay. Measurements were taken 2 hour after chemical dosing in a 96-well plate. See 5-HT7 Human Serotonin GPCR Binding (Agonist Radioligand) Assay, Cerep.ERF_FR_GPCR_hHTR7 is an assay component calculated from the ERF_FR_GPCR_hHTR7 assay. It is designed to measure radioligand binding using a type of binding reporter as detected by scintillation counting with radiometry technology.Data from the assay component ERF_FR_GPCR_hHTR7 was analyzed at the assay endpoint, ERF_FR_GPCR_hHTR7, in the positive analysis fitting direction relative to DMSO as the negative control and baseline of activity. Using a type of binding reporter, gain-of-signal activity can be used to understand changes in binding as they relate to gene HTR7. To generalize the intended target to other relatable targets, this assay endpoint is annotated to the gpcr intended target family, where the subfamily is serotonin.
Human cells are incubated for 120 minutes at room tempreture with [3H]LSD ligand (2.3 nM) and serotonin as control inhibitor. Test Sample Requirements: Minimum for 1) Screen: 60 ul of 10 mM stock -OR- 1 mg (pre-weighed) for 10 uM final testing. 2) Dose Response: 90 ul of 10 mM stock -OR- 1 mg (pre-weighed) for a top concentration at 10 uM.
For the molecule `O=C(/C=C/c1ccc(O)cc1)CC(=O)/C=C/c1ccc(O)cc1`, the AC50 is 1750 nM (active).
